# Results as given in article PMC11006913.
# Where a chain is given by its changes, count along the chain named.
# Key:
# Assay in all cases: PBM; 200 nM protein, PBS
# Conditions in all cases: dsDNA, one strand shown
# [1] = biological target: T1, SIX6 (Homo sapiens, UniProt O95475 114-200, L167M)
# T1 sequence: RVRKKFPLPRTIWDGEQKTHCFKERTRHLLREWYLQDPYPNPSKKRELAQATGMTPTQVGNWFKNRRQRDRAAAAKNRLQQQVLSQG
# [2] = biological target: T2, PAX4 (Homo sapiens, UniProt O43316 9-242)
# T2 sequence: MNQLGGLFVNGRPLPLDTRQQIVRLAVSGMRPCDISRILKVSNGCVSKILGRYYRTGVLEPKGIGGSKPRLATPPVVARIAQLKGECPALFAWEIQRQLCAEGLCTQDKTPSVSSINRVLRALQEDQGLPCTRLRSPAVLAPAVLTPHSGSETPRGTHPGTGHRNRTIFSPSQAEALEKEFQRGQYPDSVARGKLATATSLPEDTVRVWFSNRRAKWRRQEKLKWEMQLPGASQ
# [3] = biological target: T3, PAX4 (Homo sapiens, UniProt O43316 9-242, F177Y)
# T3 sequence: T2 sequence with F169Y
# [4] = biological target: T4, PAX4 (Homo sapiens, UniProt O43316 9-242, R227W)
# T4 sequence: T2 sequence with R219W
# [5] = biological target: T5, PAX4 (Homo sapiens, UniProt O43316 9-242, F177V)
# T5 sequence: T2 sequence with F169V
# [6] = biological target: T6, SIX6 (Homo sapiens, UniProt O95475 114-200, L143I)
# T6 sequence: T1 sequence with L30I, M54L
# [7] = biological target: HOXB6 (Homo sapiens, UniProt P17509 132-218, K202E)
# [8] = biological target: T7, NKX2-6 (Homo sapiens, UniProt A6NCS4 118-204, R150C)
# T7 sequence: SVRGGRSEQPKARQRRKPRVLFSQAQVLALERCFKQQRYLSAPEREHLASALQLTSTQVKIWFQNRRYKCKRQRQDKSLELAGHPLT
# [9] = biological target: HOXB6 (Homo sapiens, UniProt P17509 132-218)
# [10] = biological target: ALX3 (Homo sapiens, UniProt O95076 139-225, N203Q)
# [11] = biological target: ALX3 (Homo sapiens, UniProt O95076 139-225)
# [12] = biological target: ALX3 (Homo sapiens, UniProt O95076 139-225, N203S)
# [13] = biological target: HOXA2 (Homo sapiens, UniProt O43364 129-215, R185T)
# [14] = biological target: HOXA2 (Homo sapiens, UniProt O43364 129-215, R185K)
# [15] = biological target: HOXA2 (Homo sapiens, UniProt O43364 129-215, Y150S)
# [16] = biological target: HOXA2 (Homo sapiens, UniProt O43364 129-215)
# Chain of HOXA2 (Homo sapiens, UniProt O43364 129-215) (O43364 129-215): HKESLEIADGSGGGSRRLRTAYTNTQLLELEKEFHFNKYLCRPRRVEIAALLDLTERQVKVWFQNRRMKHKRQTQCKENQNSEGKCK
# Chain of HOXB6 (Homo sapiens, UniProt P17509 132-218) (P17509 132-218): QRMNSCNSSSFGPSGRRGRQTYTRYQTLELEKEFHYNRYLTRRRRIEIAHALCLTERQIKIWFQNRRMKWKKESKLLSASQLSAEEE
# Chain of HOXB6 (Homo sapiens, UniProt P17509 132-218, K202E) (P17509 132-218 K202E): as the sequence (P17509 132-218) above, with K71E counted along it
# Chain of ALX3 (Homo sapiens, UniProt O95076 139-225) (O95076 139-225): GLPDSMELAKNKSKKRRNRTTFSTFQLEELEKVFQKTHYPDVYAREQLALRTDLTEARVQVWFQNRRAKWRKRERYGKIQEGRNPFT
# Chain of HOXA2 (Homo sapiens, UniProt O43364 129-215, R185T) (O43364 129-215 R185T): as the sequence (O43364 129-215) above, with R57T counted along it
# Chain of HOXA2 (Homo sapiens, UniProt O43364 129-215, R185K) (O43364 129-215 R185K): as the sequence (O43364 129-215) above, with R57K counted along it
# Chain of HOXA2 (Homo sapiens, UniProt O43364 129-215, Y150S) (O43364 129-215 Y150S): as the sequence (O43364 129-215) above, with Y22S counted along it
# Chain of ALX3 (Homo sapiens, UniProt O95076 139-225, N203Q) (O95076 139-225 N203Q): as the sequence (O95076 139-225) above, with N65Q counted along it
# Chain of ALX3 (Homo sapiens, UniProt O95076 139-225, N203S) (O95076 139-225 N203S): as the sequence (O95076 139-225) above, with N65S counted along it
sequence,measurement,setting,value
AGGTATAT,binding signal,[1],"10.8 upbm affinity estimate (log intensity, higher = more binding, comparable within an allelic series)"
AAAACCAT,binding signal,[2],"10.5 upbm affinity estimate (log intensity, higher = more binding, comparable within an allelic series)"
same,binding signal,[3],"9.98 upbm affinity estimate (log intensity, higher = more binding, comparable within an allelic series)"
same,binding signal,[4],"10.1 upbm affinity estimate (log intensity, higher = more binding, comparable within an allelic series)"
GGCGATAC,binding signal,[1],"10.1 upbm affinity estimate (log intensity, higher = more binding, comparable within an allelic series)"
GAATTGAA,binding signal,[2],"10.6 upbm affinity estimate (log intensity, higher = more binding, comparable within an allelic series)"
same,binding signal,[5],"10.1 upbm affinity estimate (log intensity, higher = more binding, comparable within an allelic series)"
same,binding signal,[4],"10.1 upbm affinity estimate (log intensity, higher = more binding, comparable within an allelic series)"
GGTATCGA,binding signal,[1],"10.4 upbm affinity estimate (log intensity, higher = more binding, comparable within an allelic series)"
CGACACCA,binding signal,[1],"9.52 upbm affinity estimate (log intensity, higher = more binding, comparable within an allelic series)"
ATATACTC,binding signal,[1],"10.7 upbm affinity estimate (log intensity, higher = more binding, comparable within an allelic series)"
same,binding signal,[6],"10.4 upbm affinity estimate (log intensity, higher = more binding, comparable within an allelic series)"
GTATCGAA,binding signal,[1],"10.2 upbm affinity estimate (log intensity, higher = more binding, comparable within an allelic series)"
ACCGATAC,binding signal,[1],"10.2 upbm affinity estimate (log intensity, higher = more binding, comparable within an allelic series)"
CGGATATA,binding signal,[1],"10.8 upbm affinity estimate (log intensity, higher = more binding, comparable within an allelic series)"
AATAACGG,binding signal,[2],"10.8 upbm affinity estimate (log intensity, higher = more binding, comparable within an allelic series)"
same,binding signal,[5],"10 upbm affinity estimate (log intensity, higher = more binding, comparable within an allelic series)"
same,binding signal,[3],"10.1 upbm affinity estimate (log intensity, higher = more binding, comparable within an allelic series)"
same,binding signal,[4],"10.1 upbm affinity estimate (log intensity, higher = more binding, comparable within an allelic series)"
GGGGGATA,binding signal,[1],"10.8 upbm affinity estimate (log intensity, higher = more binding, comparable within an allelic series)"
ACGGGCCT,binding signal,[7],"8.87 upbm affinity estimate (log intensity, higher = more binding, comparable within an allelic series)"
same,binding signal,[8],"9.14 upbm affinity estimate (log intensity, higher = more binding, comparable within an allelic series)"
same,binding signal,[9],"8.95 upbm affinity estimate (log intensity, higher = more binding, comparable within an allelic series)"
ACTATTGA,binding signal,[7],"9.51 upbm affinity estimate (log intensity, higher = more binding, comparable within an allelic series)"
same,binding signal,[10],"8.21 upbm affinity estimate (log intensity, higher = more binding, comparable within an allelic series)"
same,binding signal,[11],"9.1 upbm affinity estimate (log intensity, higher = more binding, comparable within an allelic series)"
same,binding signal,[12],"8.3 upbm affinity estimate (log intensity, higher = more binding, comparable within an allelic series)"
same,binding signal,[9],"10.1 upbm affinity estimate (log intensity, higher = more binding, comparable within an allelic series)"
AGCCTTGC,binding signal,[7],"9.12 upbm affinity estimate (log intensity, higher = more binding, comparable within an allelic series)"
same,binding signal,[13],"7.13 upbm affinity estimate (log intensity, higher = more binding, comparable within an allelic series)"
same,binding signal,[14],"10.3 upbm affinity estimate (log intensity, higher = more binding, comparable within an allelic series)"
same,binding signal,[15],"10.6 upbm affinity estimate (log intensity, higher = more binding, comparable within an allelic series)"
same,binding signal,[16],"7.12 upbm affinity estimate (log intensity, higher = more binding, comparable within an allelic series)"
same,binding signal,[9],"8.94 upbm affinity estimate (log intensity, higher = more binding, comparable within an allelic series)"
CGAGGCTC,binding signal,[7],"9.01 upbm affinity estimate (log intensity, higher = more binding, comparable within an allelic series)"
same,binding signal,[8],"9.43 upbm affinity estimate (log intensity, higher = more binding, comparable within an allelic series)"
same,binding signal,[9],"9.11 upbm affinity estimate (log intensity, higher = more binding, comparable within an allelic series)"
